The source of these data is PubChem BioAssay AID588590 (National Center for Advancing Translational Sciences (NCATS), 2011).

Values joined by “and” are separate entries in the source; they are usually repeats but may differ in a detail not shown here. Equal values may be shown once. Screen size: about 390,000 compounds; about 4,000 (1%) were called active. Inconclusive results (about 7%) are left out. The call rests on the fitted dose curve; in most records, active means well fitted inhibition curve with a large enough effect; inconclusive means small, poorly fitted or top-dose-only effect, or another doubt; inactive means no such curve, though single readings can be large or run the other way. The full list was thinned out, with actives kept by preference. Some structures have more than one record in an assay (separate samples or runs), and their calls can disagree.
Potency means the concentration at half of the fitted maximal effect.

Chain of DNA polymerase iota (Homo sapiens) (Q9UNA4 whole entry, looked up): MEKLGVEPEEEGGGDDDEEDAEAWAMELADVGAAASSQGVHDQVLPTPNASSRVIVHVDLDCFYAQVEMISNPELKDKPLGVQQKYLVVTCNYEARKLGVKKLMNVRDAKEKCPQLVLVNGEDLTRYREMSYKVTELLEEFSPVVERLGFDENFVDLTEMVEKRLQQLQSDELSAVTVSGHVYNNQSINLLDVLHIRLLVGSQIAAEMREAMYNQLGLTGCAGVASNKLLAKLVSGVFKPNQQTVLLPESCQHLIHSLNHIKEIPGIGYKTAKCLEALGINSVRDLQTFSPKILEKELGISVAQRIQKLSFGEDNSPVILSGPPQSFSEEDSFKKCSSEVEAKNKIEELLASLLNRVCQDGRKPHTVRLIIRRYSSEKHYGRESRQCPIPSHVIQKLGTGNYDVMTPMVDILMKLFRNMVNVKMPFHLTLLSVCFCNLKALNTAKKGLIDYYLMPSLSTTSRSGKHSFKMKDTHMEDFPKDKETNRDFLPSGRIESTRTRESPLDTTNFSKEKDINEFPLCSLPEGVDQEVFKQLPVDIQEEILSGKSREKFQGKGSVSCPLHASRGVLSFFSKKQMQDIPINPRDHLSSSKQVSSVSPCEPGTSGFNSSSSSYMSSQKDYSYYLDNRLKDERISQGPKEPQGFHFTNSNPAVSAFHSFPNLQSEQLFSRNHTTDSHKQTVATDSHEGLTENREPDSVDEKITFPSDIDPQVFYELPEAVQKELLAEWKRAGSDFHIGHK

The target of the test is DNA polymerase iota (Homo sapiens) (UniProt Q9UNA4). Kind of test: qHTS for Inhibitors of Polymerase Iota. The conditions noted are these: Pol iota fluorescent replication assay, 10 min; series mostly up to 115 µM; activity, negative = inhibition: at the top concentration. In short, it runs like this:
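Pol iota at 10 nM preincubated 15 min with compounds at room temperature; reaction started with fluorescent substrate, 50 nM final. Fluorescence read kinetically at 0 and 10 min; buffer-only wells as negative control.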
(In general: In qHTS, concentration-response curves come from the screen itself.)
In the case of `O=C(COC(=O)/C=C/c1cccc(Cl)c1)NCCc1ccccc1`, the “activity, negative = inhibition” value was 17.7% (inactive).

With `O=C(Nc1ccccc1)c1ccccc1OCc1ccccc1`, the “activity, negative = inhibition” value is -18.9% (inactive).

On to `CC1(C)Cc2ccccc2-c2c[nH]c(=O)n21`, for which the “activity, negative = inhibition” value was 35.5% (inactive).

For `Cc1ccc(Cn2cnc3c(cnn3C(C)(C)C)c2=O)c(F)c1`, the “activity, negative = inhibition” value is 9.41% (inactive).

With `CN(C)/C=C1/Nc2ccccc2C1=O`, the Potency was 28.2 µM (active).

Regarding `CCN(C(=O)Cn1c(=O)nc(-c2ccccc2)c2cc(Cl)ccc21)c1cccc(C)c1`, the “activity, negative = inhibition” value was 24.1% (inactive).

Take `Cc1ccc(CN(C(=O)COc2ccc(Cl)cc2C)C2CCS(=O)(=O)C2)o1` (configuration not stated): the “activity, negative = inhibition” value was -3.04% (inactive).

With `N#Cc1ccc[n+](CC(=O)c2ccc(F)cc2)c1`, the “activity, negative = inhibition” value was 8.91% (inactive).

As to `O=C(COC(=O)c1cnc(Cl)c(Cl)c1)NCc1ccco1`, the Potency was 17.8 µM (active).

Consider `CSc1ccccc1-c1nnc(NC(=O)c2ccc3c(c2)OCCO3)o1`, for which the “activity, negative = inhibition” value is -15.2% (inactive).

As for `Cc1c(Cl)cccc1NC(=O)N1CCN(C(=O)c2nsc3ccccc23)CC1`, the “activity, negative = inhibition” value was -1.97% (inactive).

Take `CN(Cc1ccco1)S(=O)(=O)c1nnc(NC(=O)c2ccccc2)s1`: the Potency result was “inactive and 44.7 µM (active)”.

As to `CCc1cccc(CC)c1NC(=O)Cn1c(=O)c(-c2cc(C)ccc2NC(C)=O)nc2ccccc21`, the “activity, negative = inhibition” value is 0.919% (inactive).

As to `COc1cccc(CNC(=O)c2ccc3c(Cl)c4c(nc3c2)CCCC4)c1`, the Potency was 89.1 µM (active).

Take `Cc1ccc(OCC(=O)NCCCNC(=O)c2cccnc2)cc1C`: the “activity, negative = inhibition” value was -14.2% (inactive).

Take `O=C(NCCc1ccccn1)c1cc(-c2ccc(Cl)cc2)nc2ccccc12`: the “activity, negative = inhibition” value was -7.04% (inactive).

Regarding `O=C(O)c1ccc2c(=O)n3c(nc2c1)/C(=C/c1ccc(Cl)c([N+](=O)[O-])c1)CC3`, the “activity, negative = inhibition” value was 123% (inactive).

Consider `Cc1ccc(-c2ccc(CCC(=O)O)n2-c2ccc(C(N)=O)cc2)cc1`, for which the “activity, negative = inhibition” value is 3.26% (inactive).

Take `CS(=O)(=O)c1ccc2c(c1)SC1=NC(=O)/C(=C/c3ccco3)C(=N)N12`: the Potency was 14.1 µM (active).

Regarding `Cc1ccc(C)c(NC(=O)C2Cc3ccccc3CN2C(=O)OCc2ccccc2)c1` (configuration not stated), the “activity, negative = inhibition” value was -32.5% (inactive).

Turning to `CCCCCCCNc1ccc(/C=C/c2ccnc3ccccc23)cc1`, the “activity, negative = inhibition” value was 34.6% (inactive).

Turning to `O=C(CSc1ccccc1)Nc1cccc(S(=O)(=O)N2CCOCC2)c1`, the “activity, negative = inhibition” value was -11.4% (inactive).

Turning to `c1ccc(Cn2nnc3c(N4CCCCC4)ncnc32)cc1`, the “activity, negative = inhibition” value was 47.3% (inactive).

In the case of `COc1ccc(OC)c2sc(N3CCN(C(=O)C4COc5ccccc5O4)CC3)nc12` (configuration not stated), the “activity, negative = inhibition” value was 11.7% (inactive).

On to `N#Cc1ccc[n+](CC(=O)c2ccc(O)c(O)c2)c1`, for which the Potency is 0.891 µM (active).

With `CCc1ccc(-c2cc(C(=O)NN3CCN(C)CC3)c3ccccc3n2)cc1`, the “activity, negative = inhibition” value was 25.1% (inactive).

As for `CCCc1cc(=O)oc2c(C)c(OCC(=O)NCc3ccccn3)ccc12`, the “activity, negative = inhibition” value was -18.4% (inactive).

Regarding `COc1cccc(CNC(=O)c2n[nH]c3ccccc23)c1`, the “activity, negative = inhibition” value is 58.2% (inactive).

Regarding `COc1cc2nc(Cl)nc(NC3CC3)c2cc1OC`, the “activity, negative = inhibition” value is 17.8% (inactive).

For `O=C(CN1C(=O)c2cccc3cccc(c23)C1=O)N1CCCCC1`, the “activity, negative = inhibition” value was 27.2% (inactive).

Consider `COC(=O)C1=C(c2ccccc2)c2ccccc2S(=O)(=O)N1CC(=O)Nc1ccccc1C(F)(F)F`, for which the “activity, negative = inhibition” value is -2.37% (inactive).

Consider `COc1ccc(C)cc1NC(=O)C(=O)NCCc1sc(-c2cccc(C)c2)nc1C`, for which the “activity, negative = inhibition” value is 32% (inactive).

Regarding `O=C(COc1ccc(Cl)cc1)Nc1ccc(-c2nc3cc(Cl)ccc3o2)c(O)c1`, the “activity, negative = inhibition” value is 28.2% (inactive).

Take `CCOc1ccc(Nc2oc(/C=C/c3ccc(F)cc3)nc2C#N)cc1`: the “activity, negative = inhibition” value is -6.11% (inactive).

With `O=C(COc1ccc(/C=N/NC(=O)c2ccc(O)cc2)cc1)Nc1ccc([N+](=O)[O-])cc1`, the Potency is 3.98 µM (active).

With `O=C(NCCc1ccco1)c1ccc(OCc2cn3ccccc3n2)cc1`, the Potency was 44.7 µM (active).

As to `CCOC(=O)c1c(C)[nH]c(C)c1S(=O)(=O)N(C)CC(=O)N1CCN(c2ccccc2)CC1`, the “activity, negative = inhibition” value was 15.1% (inactive).

For the molecule `Cc1ccc2[nH]c3c(=O)n(CC(=O)NC(C)C)ncc3c2c1`, the Potency result is “inactive”.

For the molecule `COc1ccc(C)cc1NC(=O)CCc1c(C)nn(-c2ccc(N3CCOCC3)nn2)c1C`, the “activity, negative = inhibition” value is 2.12% (inactive).

`Cc1ccc(/C=C/C(=O)Nc2ccc([N+](=O)[O-])c(NC(=O)/C=C/c3ccc(C)o3)c2)o1`: the Potency is 25.1 µM (active).

With `Cc1noc(C)c1S(=O)(=O)Nc1ccc(C(=O)N2CCN(c3ccc(F)cc3)CC2)cc1`, the Potency was 79.4 µM (active).

Turning to `Cc1ccc(NC(=O)Cc2ccc(NC(=O)N3CCCCc4ccccc43)cc2)cc1`, the “activity, negative = inhibition” value is 11.6% (inactive).

As for `OC(CBr)C[n+]1cccc2cc(Br)ccc21` (configuration not stated), the “activity, negative = inhibition” value is 4.11% (inactive).

Turning to `CC(C)(C)OC(=O)N1CCC(c2c(C(=O)Nc3ccc4c(c3)OCO4)cnn2-c2ccccc2)CC1`, the “activity, negative = inhibition” value is 16.7% (inactive).

Consider `O=C(Nc1ccc(-c2ccc3nncn3n2)cc1)C1CCCCC1`, for which the “activity, negative = inhibition” value is 37.4% (inactive).

As for `O=C(N/N=C/c1ccco1)c1ccc(NC(=O)C2CC2)cc1`, the “activity, negative = inhibition” value was -9.3% (inactive).

On to `CN(C)c1ccc(/C=c2\[nH]c(=O)/c(=C/c3ccc(N(C)C)cc3)[nH]c2=O)cc1`, for which the “activity, negative = inhibition” value is 13.7% (inactive).
